From PubChem BioAssay AID1159580 (chemical genetic matrix, 2015)
Values joined by “and” are separate entries in the source; they are usually repeats but may differ in a detail not shown here. Identical values can stand only once. In all, about 5,500 compounds went through this assay and about 2,000 (36%) were called active. Roughly 18% stayed inconclusive and do not appear here. Rule as the data show it: active = normalized growth mostly below about 0.91 (no sharp cut-off); inconclusive = no clear call, values can overlap the other calls; inactive = mostly above about 0.92. The list shows a part of the results.

Experiment: chemical genetic growth profiling, strain panel (AID 1159580);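 also: tested at 20 µM; growth read once vehicle control cultures reached saturation at 30 °C; 1 = growth at the plate median or of vehicle wells; lower values mean less growth of the strain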
Details: S. cerevisiae deletion strains, growth OD

Measured: normalized growth

O=C1c2ccccc2C(=O)C1c1ccccc1
inactive: locus YAL013W, strain DEP1, hits give low values 0.975 | locus YAL021C, strain ccr4, hits give low values 1.01 | locus YAL026C, strain drs2, hits give low values 1 | locus YAL030W, strain snc1, hits give low values 1 | locus YBL061C, strain skt5, hits give low values 0.998 | locus YBR009C, strain hhf1, hits give low values 1.01 | locus YBR021W, strain FUR4, hits give low values 1 | locus YBR023C, strain chs3, hits give low values 1 | locus YBR171W, strain sec66, hits give low values 0.957 | locus YBR229C, strain ROT2, hits give low values 1 and 0.94 | locus YBR231C, strain swc5, hits give low values 1.01 | locus YBR279W, strain paf1, hits give low values 0.993 | locus YCL011C, strain gbp2, hits give low values 1 | locus YCL016C, strain dcc1, hits give low values 1.01 | locus YCL029C, strain bik1, hits give low values 1.01 | locus YCL061C, strain MRC1, hits give low values 1 and 0.995 | locus YCL069W, strain vba3, hits give low values 0.995 | locus YCR088W, strain abp1, hits give low values 0.988 | locus YDL005C, strain med2, hits give low values 1 | locus YDL035C, strain GPR1, hits give low values 1.01 | locus YDL040C, strain nat1, hits give low values 1 | locus YDL074C, strain BRE1, hits give low values 1 | locus YDL101C, strain DUN1, hits give low values 1.01 and 0.909 | locus YDL134C, strain PPH21, hits give low values 1.01 | locus YDL185W, strain tfp1, hits give low values 0.991 | locus YDL192W, strain arf1, hits give low values 1.01 | locus YDR001C, strain nth1, hits give low values 0.981 | locus YDR069C, strain doa4, hits give low values 0.996 | locus YDR101C, strain arx1, hits give low values 1 | locus YDR137W, strain rgp1, hits give low values 0.995 | locus YDR150W, strain NUM1, hits give low values 0.998 and 1.01 | locus YDR159W, strain sac3, hits give low values 1.01 | locus YDR162C, strain NBP2, hits give low values 0.995 | locus YDR195W, strain ref2 0.997 | locus YDR297W, strain sur2, hits give low values 0.993 | locus YDR318W, strain mcm21, hits give low values 1.01 | locus YDR334W, strain swr1, hits give low values 0.996 | locus YDR335W, strain msn5, hits give low values 0.995 | locus YDR388W, hits give low values 1.02 | locus YDR392W, strain spt3, hits give low values 0.918 | locus YDR502C, strain sam2, hits give low values 1 | locus YEL003W, strain gim4, hits give low values 0.991 | locus YEL037C, strain rad23, hits give low values 0.992 | locus YEL061C, strain CIN8 (second series), hits give low values 0.986 | locus YEL061C, strain CIN8, hits give low values 0.998 and 0.977 | locus YER015W, strain faa2, hits give low values 1.01 | locus YER016W, strain bim1, hits give low values 1 | locus YER110C, hits give low values 1.01 | locus YER111C, strain swi4, hits give low values 0.999 | locus YER155C, strain BEM2 (second series), hits give low values 1 | locus YER155C, strain BEM2, hits give low values 0.989 | locus YER167W, strain BCK2, hits give low values 0.997 | locus YFR010W, strain ubp6, hits give low values 1 | locus YGL078C, strain dbp3, hits give low values 0.99 | locus YGL086W, strain mad1, hits give low values 0.997 | locus YGL167C, strain pmr1, hits give low values 1 | locus YGL173C, strain kem1, hits give low values 1.02 | locus YGL227W, strain vid30, hits give low values 0.978 | locus YGL240W, strain doc1, hits give low values 1.01 | locus YGL248W, strain PDE1, hits give low values 1 | locus YGL253W, strain hxk2, hits give low values 0.998 | locus YGR078C, strain PAC10, hits give low values 0.942 | locus YGR135W, strain pre9, hits give low values 1.01 | locus YGR229C, strain SMI1, hits give low values 1.01 and 1.05 | locus YGR252W, strain gcn5, hits give low values 0.998 | locus YHR013C, strain ard1, hits give low values 0.974 | locus YHR027C, strain rpn1, hits give low values 0.997 | locus YHR030C, strain SLT2, hits give low values 1 and 0.957 and 0.982 | locus YHR079C, strain IRE1 (second series), hits give low values 1.01 | locus YHR079C, strain IRE1, hits give low values 0.95 | locus YHR087W, strain rtc3, hits give low values 0.923 | locus YHR094C, strain hxt1, hits give low values 1.01 | locus YHR129C, strain ARP1, hits give low values 0.992 | locus YHR142W, strain chs7, hits give low values 1 | locus YHR200W, strain rpn10, hits give low values 1.01 | locus YIL066C, strain RNR3, hits give low values 1.01 | locus YIL073C, strain SPO22, hits give low values 1.03 | locus YIL125W, strain kgd1, hits give low values 0.989 | locus YIR030C, strain dcg1, hits give low values 1 | locus YJL092W, strain hpr5, hits give low values 0.983 | locus YJL095W, strain BCK1 (second series), hits give low values 1 | locus YJL095W, strain BCK1, hits give low values 0.984 and 0.97 | locus YJL115W, strain asf1, hits give low values 0.99 | locus YJL129C, strain trk1, hits give low values 0.978 | locus YJL134W, strain LCB3, hits give low values 0.993 | locus YJL154C, strain vps35, hits give low values 0.991 | locus YJL164C, strain tpk1, hits give low values 1 | locus YJL166W, strain qcr8, hits give low values 1.01 | locus YJL168C, strain set2, hits give low values 1.01 | locus YJL187C, strain SWE1 (second series), hits give low values 1 | locus YJL187C, strain SWE1, hits give low values 1 | locus YJR043C, strain POL32, hits give low values 1.01 and 0.982 | locus YJR066W, strain TOR1, hits give low values 0.92 | locus YJR075W, strain HOC1, hits give low values 1.01 and 0.971 | locus YKL009W, strain mrt4, hits give low values 0.974 | locus YKL068W, hits give low values 0.989
